The source made the active and inactive calls.
How the values were obtained:
Albumin (Bos taurus) = Albumin (Bos taurus) (UniProt P02769); test: bovine serum albumin binders on microarray, profiling panel, artefact control for SMM control protein annotation, biochemical, small-molecule microarray, Alexa647 label, 635/667 nm fluorescence (AID 1118); conditions: BSA-A647 binding, fluorescence 635 nm, higher = more signal;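 further: score merges 667 nm emission intensity and signal-to-noise per printed compound spot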
[1] = small-molecule microarray binders of probe aXIP, primary screen, biochemical, NeuroSMM set, 635/667 nm fluorescence (AID 1119); conditions: higher = more signal, called active from +8 up or from −8 down;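 further: probe is the protein aXip251-270 applied at 1 µg/mL to compound-printed slides; binding of probe to printed compounds measured as 667 nm fluorescence plus signal to noise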
[2] = small-molecule binders of probe aNOTCH3, primary screen, biochemical, small-molecule microarray, 635/667 nm fluorescence (AID 1120); conditions: higher = more signal;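 further: probe is a biotin-tagged antibody raised against NOTCH3 rather than NOTCH3 protein; score merges spot fluorescence near 667 nm with spot signal to noise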
[3] = small-molecule binders of probe aNOTCH2, primary screen, biochemical, small-molecule microarray, 635/667 nm fluorescence (AID 1121); conditions: higher = more signal;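 further: score merges feature fluorescence read at 667 nm with its signal to noise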
[4] = biological target: Carbonic anhydrase 2 (Homo sapiens) (UniProt P00918); test: CAII small-molecule binders, profiling panel, biochemical, small-molecule microarray, Alexa647-labelled CAII (AID 1122); conditions: CAII-A647 binding fluorescence, higher = more signal
[5] = COS7 lysate on small-molecule microarray, probe aHis, 635 nm (AID 1123); conditions: COS7 cell lysate, fluorescence, higher = more signal;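 further: z-score combines 667nm fluorescence intensity with signal-to-noise per printed compound spot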
[6] = compound binding in COS7 lysate, probe aLAP1, primary screen, cell lysate, small-molecule microarray (AID 1124); conditions: probe aLAP1, fluorescence, higher = more signal;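 further: lysate comes from COS7 cells expressing LAP1 and is applied at 0.3 µg/mL; score merges spot fluorescence near 667 nm with signal-to-noise over triplicate slides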
Sam68 (KHDRBS1) = test: Sam68 small-molecule binders, primary screen, biochemical, small-molecule microarray, 635 nm fluorescence (AID 1125); conditions: small-molecule microarray binding, higher = more signal;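 further: score merges 667 nm channel intensity with signal to noise over triplicate slides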
[7] = test system: Chordin-like protein 2 (CHRDL2); test: CHRDL2 small-molecule binders, primary screen, biochemical, small-molecule microarray, 635 nm fluorescence (AID 1126); conditions: small-molecule microarray binding, fluorescence 635 nm; higher = more signal;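 further: printed compound slides probed with Chrdl2 protein at 4 µg/mL for 1 h at 4 C; score merges 667 nm emission intensity with signal to noise over three replicate slides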
[8] = biological target: Concanavalin-A (Canavalia ensiformis) (UniProt P02866); test: ConA small-molecule binders, primary screen, artefact control for SMM control protein annotation, biochemical, small-molecule microarray, Alexa647 label, 635 nm (AID 1127); conditions: ConA-A647 binding fluorescence, higher = more signal;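 further: z combines 667 nm emission intensity with signal-to-noise across three replicate slides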
[9] = anti-His antibody binders, primary screen, artefact control for SMM control protein annotation, biochemical, small-molecule microarray, 635 nm fluorescence (AID 1128); conditions: anti-His Alexa647 antibody binding, higher = more signal;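 further: score merges feature fluorescence with signal-to-noise for each printed compound spot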
[10] = test system: Human papillomavirus type 1a E7 protein (residues 1-88); test: HPV1a E7 small-molecule binders, primary screen, biochemical, small-molecule microarray, residues 1-88, 635 nm (AID 1129); conditions: small-molecule microarray binding, fluorescence 635 nm; higher = more signal
[11] = biological target: Focal adhesion kinase 1 (Homo sapiens) (UniProt Q05397); test: small-molecule microarray binders of FAK, primary screen, biochemical, 635/667 nm fluorescence, BSA, DTT (AID 1130); conditions: PTK2 binding, 635 nm fluorescence, higher = more signal;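 further: composite of spot emission at 667 nm and signal to noise over triplicate slides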
[12] = test system: Fibrinogen (Alexa647-labelled); test: fibrinogen binders on compound microarrays, profiling panel, artefact control for SMM control-protein annotation, biochemical, small-molecule microarray, 635/667 nm fluorescence (AID 1131); conditions: fibrinogen-A647 binding fluorescence, higher = more signal;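 further: z-score merges 667 nm fluorescence with per-spot signal-to-noise over triplicate slides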
[13] = biological target: Follistatin (Homo sapiens) (UniProt P19883); test: follistatin binders on small-molecule microarrays, primary screen, biochemical, small-molecule microarray, 635/667 nm fluorescence (AID 1132); conditions: FST binding, 635 nm fluorescence, higher = more signal
[14] = biological target: Fibroblast growth factor 2 (Homo sapiens) (UniProt P09038); test: FGF2 binders on small-molecule microarrays, primary screen, biochemical, small-molecule microarray, 635/667 nm fluorescence (AID 1133); conditions: small-molecule microarray binding, FGF2, fluorescence 635/667; higher = more signal
[15] = mitochondrial membrane potential change in A549 cells, profiling panel, cell-based, JC-1 fluorescence, basal, 24 h, 100 nL (AID 1138); conditions: higher = more signal;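 further: A549 lung adenocarcinoma cells under basal conditions with no added stimulus; test concentration not given here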
Lefty1 = Lefty1 binders on small-molecule microarrays, primary screen, biochemical, small-molecule microarray, 635/667 nm fluorescence (AID 1139); conditions: small-molecule microarray binding, fluorescence 635/667; higher = more signal
[16] = test system: wheat germ agglutinin (Triticum aestivum), Alexa647-labelled; test: wheat germ agglutinin binders on compound microarrays, profiling panel, artefact control for SMM control-protein annotation, biochemical, small-molecule microarray, 635/667 nm fluorescence (AID 1140); conditions: WGA-A647 binding, 635 nm fluorescence, higher = more signal;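 further: score merges 667 nm feature emission with signal to noise over triplicate slides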
[17] = biological target: Luciferin 4-monooxygenase (Photinus pyralis) (UniProt P08659); test: firefly luciferase enzyme inhibitors, primary screen, biochemical, luminescence, purified enzyme, 2006 set (AID 1141); conditions: SteadyGlo luminescence, 30 min, higher = more signal, called active from +8 up or from −8 down;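 further: cell-free assay with purified firefly luciferase at 100 ng per well in PBS; test concentration not given here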
Luciferin 4-monooxygenase (Photinus pyralis), sequence (P08659 whole entry, looked up): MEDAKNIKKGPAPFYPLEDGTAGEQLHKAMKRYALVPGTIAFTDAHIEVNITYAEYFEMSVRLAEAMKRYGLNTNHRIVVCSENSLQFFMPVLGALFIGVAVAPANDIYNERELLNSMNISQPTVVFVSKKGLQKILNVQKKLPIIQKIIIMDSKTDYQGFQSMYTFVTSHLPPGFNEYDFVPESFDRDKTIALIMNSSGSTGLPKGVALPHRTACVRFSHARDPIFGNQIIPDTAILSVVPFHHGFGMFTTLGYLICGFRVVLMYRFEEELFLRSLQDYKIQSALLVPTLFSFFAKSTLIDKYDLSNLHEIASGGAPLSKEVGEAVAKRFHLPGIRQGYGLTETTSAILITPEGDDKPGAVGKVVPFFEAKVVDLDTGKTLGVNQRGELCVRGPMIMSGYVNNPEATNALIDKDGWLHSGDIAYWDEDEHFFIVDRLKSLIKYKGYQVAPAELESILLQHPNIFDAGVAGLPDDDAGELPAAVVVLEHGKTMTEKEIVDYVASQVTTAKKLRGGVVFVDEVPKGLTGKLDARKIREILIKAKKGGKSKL

Albumin (Bos taurus), sequence (P02769 whole entry, looked up): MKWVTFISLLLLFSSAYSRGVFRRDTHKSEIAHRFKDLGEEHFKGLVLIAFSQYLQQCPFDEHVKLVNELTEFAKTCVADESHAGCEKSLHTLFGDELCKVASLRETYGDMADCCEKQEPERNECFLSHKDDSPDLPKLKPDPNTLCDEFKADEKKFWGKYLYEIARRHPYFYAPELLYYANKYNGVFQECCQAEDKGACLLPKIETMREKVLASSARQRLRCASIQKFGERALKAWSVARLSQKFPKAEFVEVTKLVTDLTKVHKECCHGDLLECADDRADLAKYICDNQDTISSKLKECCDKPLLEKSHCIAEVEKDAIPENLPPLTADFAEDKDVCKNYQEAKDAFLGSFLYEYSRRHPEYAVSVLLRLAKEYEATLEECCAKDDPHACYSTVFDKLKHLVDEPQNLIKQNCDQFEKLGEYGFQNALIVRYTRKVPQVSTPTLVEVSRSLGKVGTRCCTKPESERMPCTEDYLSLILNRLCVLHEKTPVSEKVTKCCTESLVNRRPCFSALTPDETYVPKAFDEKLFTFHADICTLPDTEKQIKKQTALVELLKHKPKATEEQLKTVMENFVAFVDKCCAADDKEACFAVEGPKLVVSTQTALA
Concanavalin-A (Canavalia ensiformis), sequence (P02866 whole entry, looked up): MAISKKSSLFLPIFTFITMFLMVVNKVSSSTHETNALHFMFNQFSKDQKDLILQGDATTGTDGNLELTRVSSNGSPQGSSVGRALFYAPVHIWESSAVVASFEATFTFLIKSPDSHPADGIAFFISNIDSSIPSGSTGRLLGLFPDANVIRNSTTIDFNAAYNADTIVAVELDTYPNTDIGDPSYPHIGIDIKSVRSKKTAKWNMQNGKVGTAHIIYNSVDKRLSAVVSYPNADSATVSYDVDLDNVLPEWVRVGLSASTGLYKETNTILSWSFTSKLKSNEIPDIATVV
Follistatin (Homo sapiens), sequence (P19883 whole entry, looked up): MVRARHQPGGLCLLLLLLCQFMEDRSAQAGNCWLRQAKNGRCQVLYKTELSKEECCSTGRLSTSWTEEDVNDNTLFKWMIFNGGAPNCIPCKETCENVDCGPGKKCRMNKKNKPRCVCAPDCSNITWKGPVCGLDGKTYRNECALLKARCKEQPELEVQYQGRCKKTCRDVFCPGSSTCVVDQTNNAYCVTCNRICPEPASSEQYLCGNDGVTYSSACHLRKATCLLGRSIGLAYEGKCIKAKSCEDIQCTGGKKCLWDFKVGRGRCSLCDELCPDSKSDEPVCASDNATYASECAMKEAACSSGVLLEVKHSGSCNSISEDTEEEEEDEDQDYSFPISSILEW
Fibroblast growth factor 2 (Homo sapiens), sequence (P09038 whole entry, looked up): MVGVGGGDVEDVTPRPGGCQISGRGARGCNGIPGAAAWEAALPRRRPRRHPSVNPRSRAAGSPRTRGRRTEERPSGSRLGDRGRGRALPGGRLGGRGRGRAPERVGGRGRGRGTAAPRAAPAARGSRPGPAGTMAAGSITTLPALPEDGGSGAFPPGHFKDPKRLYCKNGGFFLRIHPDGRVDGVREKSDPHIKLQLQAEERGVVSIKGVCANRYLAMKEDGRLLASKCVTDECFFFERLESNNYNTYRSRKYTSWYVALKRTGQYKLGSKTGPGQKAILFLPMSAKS
Focal adhesion kinase 1 (Homo sapiens), sequence (Q05397 whole entry, looked up): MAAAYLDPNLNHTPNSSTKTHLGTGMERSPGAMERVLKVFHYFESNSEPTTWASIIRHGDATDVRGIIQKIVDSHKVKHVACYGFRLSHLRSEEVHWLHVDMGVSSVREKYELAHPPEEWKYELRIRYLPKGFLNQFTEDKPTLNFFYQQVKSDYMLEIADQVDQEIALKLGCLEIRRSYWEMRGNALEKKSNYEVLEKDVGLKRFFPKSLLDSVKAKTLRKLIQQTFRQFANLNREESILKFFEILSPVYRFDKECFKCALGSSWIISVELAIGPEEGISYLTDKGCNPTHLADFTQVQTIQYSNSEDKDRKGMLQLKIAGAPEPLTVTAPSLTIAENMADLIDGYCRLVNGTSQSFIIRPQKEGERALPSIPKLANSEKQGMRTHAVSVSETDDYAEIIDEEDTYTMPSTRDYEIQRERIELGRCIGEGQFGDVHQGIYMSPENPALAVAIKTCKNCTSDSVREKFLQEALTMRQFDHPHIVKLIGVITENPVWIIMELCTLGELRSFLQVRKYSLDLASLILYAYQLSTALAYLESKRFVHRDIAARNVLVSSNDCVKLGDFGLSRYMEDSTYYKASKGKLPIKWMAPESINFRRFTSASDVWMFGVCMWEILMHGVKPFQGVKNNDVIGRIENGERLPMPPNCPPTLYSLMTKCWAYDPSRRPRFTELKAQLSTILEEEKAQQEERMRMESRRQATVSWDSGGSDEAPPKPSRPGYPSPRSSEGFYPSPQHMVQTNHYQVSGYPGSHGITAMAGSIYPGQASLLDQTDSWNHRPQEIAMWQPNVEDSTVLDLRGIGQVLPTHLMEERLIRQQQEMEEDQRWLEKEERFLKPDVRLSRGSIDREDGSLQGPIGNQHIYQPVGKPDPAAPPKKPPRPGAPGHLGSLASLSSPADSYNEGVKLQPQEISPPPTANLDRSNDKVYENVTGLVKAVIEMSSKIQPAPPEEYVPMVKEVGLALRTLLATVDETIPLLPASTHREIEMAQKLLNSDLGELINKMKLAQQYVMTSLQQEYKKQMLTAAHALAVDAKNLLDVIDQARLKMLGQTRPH

SMILES | composite z-score (Albumin (Bos taurus)) | composite Z-score [1] | composite z-score [2] | composite z-score [3] | composite z-score [4] | composite z-score [5] | composite z-score [6] | composite z-score (Sam68 (KHDRBS1)) | composite z-score [7] | composite z-score [8] | composite z-score [9] | composite z-score [10] | composite z-score [11] | composite z-score [12] | composite z-score [13] | composite z-score [14] | z-score [15] | composite z-score (Lefty1) | composite z-score [16] | z-score [17]
CC(C)(C)N1CC=CC23O[C@@H]4C=CCCOC(=O)C4[C@H]2C(=O)N(CCCO)[C@@H]3C1=O (stereo not given in full) | -2.01 | 0.494 (inactive) | -0.222 | -0.177 | 0.405 | -0.552 | -0.0817 | -1.76 | -0.487 | -3.17 | -1.89 | -1.75 | -0.491 | -1.66 | -0.103 | -0.464 | -0.754 | -0.292 | -1.96 | -0.0881 (inactive)
OCc1ccc(-c2cc[n+](Cc3cccc(OC(F)(F)F)c3)cc2)cc1 | 0.503 | 0.372 (inactive) | 0.11 | -0.0254 | 0.894 | 0.813 | 1.08 | 0.981 | 1.49 | 1.08 | 2.33 | 1.07 | 0.0665 | 0.708 | 1.45 | 1.25 | -0.884 | 1.47 | 0.528 | 0.194 (inactive)
[N-]=[N+]=NCc1ccccc1[C@H]1OC(c2ccc(OCCCO)cc2)=N[C@@]1(Cc1ccccc1N=[N+]=[N-])C(=O)N1CCCCC1 | -0.0584 | -0.202 (inactive) | 0.374 | 0.104 | 0.559 | 2.97 | 0.608 | 1.29 | 0.0975 | 0.988 | 2.35 | 1.23 | 0.529 | 0.974 | 1.34 | 1.56 | 2.16 | 0.68 | 0.681 | -1.9 (inactive)
CN1C(=O)C2C=CC(C(O)c3ccc(F)cc3)N(N3CCCCC3)C2C1=O (stereo not given) | 0.853 | -0.908 (inactive) | 0.29 | 0.155 | 0.714 | 1.5 | 0.804 | 1.32 | -1.42 | 1.08 | 2.59 | 0.978 | 1.34 | 0.167 | 0.0756 | -0.627 | -0.0964 | -1.21 | 1.38 | 0.0216 (inactive)
C=CCOC(=O)[C@@H]1[C@H]2C(=O)O[C@H](c3ccccc3)[C@H](c3ccccc3)N2[C@H](c2ccc(OCCOC(=O)[C@H]3C[C@H]4C(=O)N[C@@H](Cc5ccccc5)C(=O)N4[C@H]3c3cccc(OCCO)c3)cc2)[C@@]12C(=O)Nc1ccc(I)cc12 | -0.868 | 0.111 (inactive) | 0.319 | -0.103 | 0.344 | 0.798 | 0.331 | 1.31 | 1 | 1.11 | 1.51 | 1.2 | 0.819 | 0.464 | 1.42 | 1.72 | -1.37 | 1.33 | 0.548 | -3.65 (inactive)
NCCCCCCNC(=O)[C@H]1C[C@H]2C(=O)N3CCC[C@H]3C(=O)N2[C@H]1c1ccc(O)cc1 | 0.425 | 2.61 (inactive) | -0.0362 | -0.201 | 0.722 | 0.307 | 0.597 | 0.644 | 0.777 | 0.998 | 2.79 | 0.609 | 1.1 | 0.437 | 1.36 | 1.66 | -0.712 | 0.918 | 0.752 | 0.24 (inactive)
C=CC[C@]1(C(=O)N2CCOCC2)N=C(c2ccc(OCCCO)cc2)O[C@H]1c1ccccc1CN=[N+]=[N-] | 0.971 | 0.0707 (inactive) | 0.533 | 0.0402 | 0.385 | 2.92 | 1.64 | 1.29 | -0.321 | 1.15 | 1.82 | 1.21 | 0.88 | 0.97 | 1.28 | 0.95 | 1.64 | 1.05 | 0.845 | -1.46 (inactive)
C=C(C(=O)CC[C@H](OC(=O)c1cccnc1)c1ccc(OCCO)cc1)C(C)C | 0.335 | -0.496 (inactive) | 0.0571 | -0.105 | 0.695 | 0.706 | 0.296 | 1.13 | 0.274 | 1.12 | 0.423 | 0.54 | 0.091 | 0.917 | 1.05 | 0.859 | 0.531 | 1.31 | -0.052 | -2.26 (inactive)
C[N+](C)(C)CCCCCCNC(=O)[C@H]1C[C@H]2C(=O)N3CCC[C@H]3C(=O)N2[C@H]1c1cccc(OCCO)c1 | -0.564 | 0.491 (inactive) | 0.398 | -0.0135 | 0.662 | 1.73 | 0.787 | 0.976 | 1.03 | 1.15 | 1.38 | 0.874 | 0.141 | 0.242 | 1.3 | 1.35 | -1.05 | 1.64 | -0.0285 | 0.126 (inactive)
COC(=O)[C@@]1(Cc2ccc(OC)cc2)[C@H]2c3cc(C(=O)N(C)C)n(Cc4cc(F)c(F)c(F)c4)c3C[C@H]2CN1C(=O)c1ccccc1 | 0.895 | -0.37 (inactive) | 0.578 | 0.212 | 0.767 | 2.73 | 0.331 | 1.11 | -0.0554 | 1.13 | 1 | 1.21 | 1.86 | 1.01 | 0.761 | -0.965 | -0.787 | 0.0601 | 0.952 | 1.07 (inactive)
COC(=O)[C@H]1N=C(c2ccc(OCCCO)cc2)O[C@H]1c1ccccc1CN=[N+]=[N-] | 0.394 | -0.391 (inactive) | 0.23 | -0.0174 | 0.41 | 1.78 | 0.427 | 0.0826 | -0.935 | 0.8 | 0.96 | -0.189 | 0.605 | 0.825 | 0.107 | -0.372 | 0.758 | -0.139 | 0.434 | -8.1 (active)
